Source: ChEMBL document CHEMBL3433997, “St. Jude Leishmania screening dataset” (2016)

What follows are molecules tested against Glucose transporter (Leishmania mexicana) (UniProt O61059) (assay: ST_JUDE_LEISH: Cytotoxicity at 2uM final concentration against transgenic Leishmania Mexicana promastigotes LmGT2 that are glucose transport deficient and complemented with the L. Mexicana glucose transporter 2. Activity is measured by DNA content using SYBR green in vitro).
Type: functional

SMILES	inhibition [%]
COc1ccc(Nc2ncc3c(-c4cccc(NC(=O)CC(C)C)c4)c[nH]c3n2)cc1OC	6.64
CCN(CC)Cc1cc(NC(=O)c2ccccc2O)ccc1Oc1ccc(Cl)cc1	1.46
CN(C)c1cc(NC(=O)Nc2ccc(SC(F)(F)F)cc2)c2ccccc2n1	0.58
CC(C)c1cn2c3c(cc(C(=O)N[C@@H](Cc4ccccc4)[C@H](O)CNC4CCOCC4)cc13)N(C)S(=O)(=O)CC2	3.22
Nc1cc2c(C3CCN(CC4CCN(C(=O)/C=C/c5ccc(Cl)c(Cl)c5)CC4)CC3)c[nH]c2cn1	-0.09
COc1cccc2c1CCN(CCN1CCC(CNC(=O)c3ccc(-c4ccc(C#N)cc4)cc3)CC1)C2	1.38
Cc1ccc(CNC(=O)[C@H](Cc2ccccc2)Nc2cc(C)nc(NCCc3ccc(F)cc3)n2)cc1	10.6
Cc1sc2ncnc(Sc3nc4ccccc4[nH]3)c2c1C	3.58
Cc1nc(-c2ccc(C(F)(F)F)cn2)sc1C(=O)N1CCc2cc3nccc(N4CCN5CCC[C@H]5C4)c3cc21	0.8
CCc1cc2c(Sc3nnc(N)s3)ncnc2s1	-5.69
Cc1ccn2c(C(=O)N3CCN(c4cccc5c4nc(-c4ccoc4)n5Cc4ccccn4)CC3)c(C)nc2c1	-0.49
CNCCNCc1cccc(-c2cccc(-c3nc4cc(C(F)(F)F)ccc4[nH]3)c2)c1	0.13
Cc1cccc2nc(-c3ccc(-c4ccc(NC(=O)NCc5ccc(F)cc5)cc4)cc3)[nH]c12	0.63
COc1ccc(NC(=O)c2cn(-c3ccc(C(C)(C)C)cc3)nc2C)cc1N1CCN(C)CC1	1.64
COc1ccc(Cl)c(CC2c3cc(O)c(Cl)cc3CCN2C)c1 (stereo not given)	-1.58
Nc1nccc2ccc(OC3CCCCC3)cc12	1.91
COC(=O)c1cccc(CNCc2cccc(-c3ccc(-c4nc5ccccc5[nH]4)cc3)c2)c1	2.19
N#Cc1ccc(CN2CCC(Oc3ccc(NC(=O)c4ccco4)cc3Cl)CC2)cc1	7.81
CCCCC(CC)NC(=O)[C@H]1CNCCN1C(=O)CCCc1ccccc1 (stereo not given in full)	-0.61
CC(C)OCCCNC(=O)c1nc(-c2cccc(C(F)(F)F)c2)sc1C(C)C	4.46

SMILES	inhibition [%]
FC(F)(F)COc1c(CCNCCCCNCCc2ccc3ccccc3c2OCC(F)(F)F)ccc2ccccc12	108
O=C(Nc1cccc(C(F)(F)F)c1)c1ccc(S(=O)(=O)NC2CCN(CC3CCCCC3)CC2)cc1	5.57
CC(=O)N1N=C(c2ccc(F)cc2)Sc2c1nc(C1CCCCC1)n2C(C)=O	7.07
COc1ccc(-c2ccc(NC(=O)c3ccc(Cl)cc3)cc2)cc1CN1CCN(C)CC1	-0.55
CN1CCC[C@H]1COc1ccc(CN2CC[C@H](NC(=O)c3ccc(Cl)c(Cl)c3)C2)cc1Br	1.89
CCCCCn1c(Sc2ccc(C#N)c([N+](=O)[O-])c2)nnc1-c1ccccc1	4.33
CCCCNCc1ccc(-c2nc(CN(Cc3ccc(Cl)c(Cl)c3)C(=O)CN(C)C)cs2)cc1	8.23
CCCc1ccc(NC(=O)c2ccc(CN3CCCN(Cc4ccc(OC)cc4)CC3)cc2)cc1	-0.74
CS(=O)(=O)c1ccc2c(c1)CCN(CCC1CCC(NC(=O)C(=Cc3cccc(C#N)c3)c3ccc(-c4ccccc4)cc3)CC1)CC2 (stereo not given)	1.15
CCC(CC)N1CCN(CC(=O)Nc2ccc([N+](=O)[O-])cc2C(=O)Nc2cccc(OC)c2)CC1	1.35
CC1(C)NC(N)=NC(=N)N1OCCOc1ccc2ccccc2c1	1.3
CCOC(=O)c1ccc(NC(=O)Nc2cccc(-c3ccc(-c4nc5cccc(C)c5[nH]4)s3)c2)cc1	2.18
N#Cc1cccc(NC(=O)NC2CCN(CCCCCNC(=O)/C=C/c3ccc(Cl)c(Cl)c3)CC2)c1	8.54
CCN1C(=O)C(=NN=C(S)N2CCCC2)c2ccccc21	-3.35
CN(C)CCN(Cc1ccccc1)c1ccc([N+](=O)[O-])cc1C(F)(F)F	8.1
O=C(Nc1ccc(-c2nc3ccccc3[nH]2)cc1)C1CCN(Cc2ccccc2)CC1	12.6
CNC(=O)c1cc(S(=O)(=O)N2CCN(c3ccccn3)CC2)c(C)s1	1.44
NCC1CCCN1Cc1cccc(-c2ccc(-c3nc4cc(C(F)(F)F)ccc4[nH]3)s2)c1 (stereo not given)	0.38
Fc1cc(Cl)ccc1Nc1ccnc2cc(-c3ccc(CNCCN4CCOCC4)o3)ccc12	0.9
CS(=O)(=O)c1ccc(-c2cnc(N)c(-c3cccc(O)c3)c2)cc1	6.07
